The text below walks through data of PubChem BioAssay AID1347170 (National Center for Advancing Translational Sciences (NCATS), 2019).

Results filed as inconclusive are left out. Values without a mark were called inactive. Active and inactive are the calls of the source. Calls come from the whole dose curve; as a rule, active = well fitted cell-killing curve with a large enough effect; inconclusive = small, poorly fitted or top-dose-only effect, or another doubt; inactive = flat fitted curve, though single readings scatter.

The experiment can be described thus: Vero cells viability counterscreen for qRT-PCR qHTS assay of selected Zika virus inhibitors. The note with it: CellTiter-Glo ATP luminescence, 24 h; series mostly up to 41.8 µM; activity change, negative = cytotoxicity: at the top concentration. The source says:
Assay Submitters (PI): Avindra Nath, Ph.D., National Institute of Neurological Disorders and Stroke (NINDS), Bethesda, MD Radhakrishnan Padmanabhan, Ph.D., Georgetown University (GU), Washington D.C. Zika Virus causes congenital defects, including microcephaly and is associated with Guillain-Barre syndrome, eningoencephalitis and myelitis in infected adult. […] Using a target-based approach, we hope to establish a screening paradigm to uncover novel, cell-active NS2B-NS3 protease (Zika Virus) specific inhibitors from NCATS' collection of small molecules using qHTS. […] Four assay panel was created to identify potential Zika Virus inhibitors. Namely, (1) GU unlinked NS2B-NS3 AMC tagged protease qHTS, (2) GU unlinked NS2B-NS3 Rhodamine tagged protease qHTS, (3) NINDS linked NS2B-NS3 AMC tagged protease qHTS, (4) NINDS linked NS2B-NS3 Rhodamine tagged protease qHTS. Inhibitors of the Zika virus primary screens are confirmed using qRT-PCR secondary assays, mCherry orthogonal assay, and Vero cells viability counterscreen. Cytotoxic compounds identified in the Vero cell viability counterscreen were excluded from the list of potential Zika virus inhibitors. Early Translation Branch (ETB) National Center for Advancing Translational Sciences (NCATS), Rockville, MD National Institute of Health (NIH), Bethesda, Maryland
Vero Cell Viability Assay: Vero cell cytotoxicity was determined using a luminescent readout with CellTiter Glo reagent (Promega, Madison, WI), which is based on measuring the ATP content within cells. Briefly, 4 uL of Vero cells at 2.5 x 10^5 cells/mL in DMEM containing 4% FBS were dispensed into 1536-well solid bottom tissue treated white plate using a Multidrop Combi dispenser (Thermo Scientific). Plates were incubated at 37 degrees C, 95% humidity, and 5% CO2 overnight to allow for cell attachment. Compounds were dissolved in DMSO at different concentrations and transferred via pintool (Wako Automation), for a final concentration of 57 uM - 0.029 uM. Plates were again incubated for 24 hours, followed by a 2 uL addition of CellTiter Glo. Finally, plates were incubated for 30 minutes at 37 degrees C and 5% CO2 before being read on a ViewLux (Perkin Elmer) for luminescence.
Regarding `O=C(O)c1ccc(CCCc2ccc(OCCc3ccc(F)cc3)cc2)o1`, the “activity change, negative = cytotoxicity” value was 12.6% [at 31.5 µM].

As for `CC1(C)CCC(CN2CCN(c3ccc(C(=O)NS(=O)(=O)c4ccc(NCC5CCOCC5)c([N+](=O)[O-])c4)c(Oc4cnc5[nH]ccc5c4)c3)CC2)=C(c2ccc(Cl)cc2)C1`, the Potency was 3.16 µM (active).

As to `CC1(C)CCC(C)(C)c2cc3c(cc21)Sc1ccccc1N=C3c1ccc(C(=O)O)cc1`, the “activity change, negative = cytotoxicity” value was -1.86%.

Regarding `CC[C@H](C)[C@H]1O[C@]2(CC[C@@H]1C)C[C@@H]1C[C@@H](C/C=C(\C)[C@@H](O[C@H]3C[C@H](OC)[C@@H](O[C@H]4C[C@H](OC)[C@@H](O)[C@H](C)O4)[C@H](C)O3)[C@@H](C)/C=C/C=C3\CO[C@@H]4[C@H](O)C(C)=C[C@@H](C(=O)O1)[C@]34O)O2`, the Potency was 11.2 µM (active).

In the case of `CN(C)[C@@H]1C(=O)C(C(N)=O)=C(O)[C@@]2(O)C(=O)C3=C(O)c4c(O)cccc4C[C@H]3C[C@@H]12`, the “activity change, negative = cytotoxicity” value is -8.19%.

As for `CC(C)c1cccc2c(-c3ccccc3)cc(-c3ccc(-c4ccc(C(=O)O)cc4)[nH]3)nc12`, the Potency was 25.1 µM (active).

As to `COc1cc(C(=O)NS(=O)(=O)c2ccccc2C)ccc1Cc1cn(C)c2ccc(NC(=O)OC3CCCC3)cc12`, the “activity change, negative = cytotoxicity” value was -4.59%.

As for `O=C(c1cc(O)c(O)c([N+](=O)[O-])c1)c1ccccc1F`, the “activity change, negative = cytotoxicity” value is -1.36%.

Turning to `N#CC(c1ccc(Cl)cc1)c1c(Cl)cc(-n2ncc(=O)[nH]c2=O)cc1Cl` (stereo not drawn), the “activity change, negative = cytotoxicity” value was -5.71%.

As to `CC(=O)Nc1ccc([C@H](C)C(=O)Nc2ncc(C(C)C)s2)cc1`, the Potency is 2.82 µM (active).

Regarding `COc1cc2c(c(O)c1OC/C=C(\C)CC/C=C(/C)CCC=C(C)C)CN(C(CCC(=O)O)C(=O)O)C2=O` (stereo not drawn), the “activity change, negative = cytotoxicity” value was 4.57% [at 14.9 µM].

For `CN(Cc1ccc(C(=O)O)cc1)c1ccc(OCc2c(-c3c(Cl)cccc3Cl)noc2C2CC2)nc1C(F)(F)F`, the “activity change, negative = cytotoxicity” value was 13.2%.

Take `CCOC(=O)c1ccc(N2C(=O)c3n[nH]c(-c4cccs4)c3C2c2ccc(C(C)(C)C)cc2)cc1` (stereo not drawn): the “activity change, negative = cytotoxicity” value was -6.72% [at 31.5 µM].

Consider `O=C(O)c1ccc(O)c2ncc(N3CCCN(CCc4cccc5ccccc45)CC3)cc12`, for which the “activity change, negative = cytotoxicity” value was -1.24%.

Turning to `CO[C@H]1C[C@@H](O[C@@H]2/C(C)=C/C[C@@H]3C[C@@H](C[C@]4(CC[C@H](C)[C@@H](C5CCCCC5)O4)O3)OC(=O)[C@@H]3C=C(C)/C(=N/O)[C@H]4OC/C(=C\C=C\[C@@H]2C)[C@]43O)O[C@@H](C)[C@H]1O`, the Potency was 25.1 µM (active).

Regarding `COc1cnc(-c2ccc(Cn3c(CC(C)(C)C(=O)O)c(SC(C)(C)C)c4cc(OC[C@@H]5Cc6ccccc6N5C(C)=O)ccc43)cc2)nc1`, the “activity change, negative = cytotoxicity” value was 0.74% [at 31.5 µM].

In the case of `COc1cc(/C=C(\C#N)C(=O)Nc2nnc(C(F)(F)F)s2)ccc1OCc1ccc(C(F)(F)F)cc1C(F)(F)F`, the “activity change, negative = cytotoxicity” value was 3.82%.

With `Cc1cc(C(C#N)c2ccc(Cl)cc2)c(Cl)cc1NC(=O)c1cc(I)cc(I)c1O` (stereo not drawn), the Potency was 31.6 µM (active).

`CN(C)[C@@H]1C(=O)C(C(N)=O)=C(O)[C@@]2(O)C(=O)C3=C(O)c4c(O)ccc(Cl)c4[C@@H](O)[C@H]3C[C@@H]12`: the “activity change, negative = cytotoxicity” value was -3.47%.

On to `Cc1ccc2[nH]c(=O)c(C3=NN(C(=O)CCC(=O)O)C(c4ccc(Br)cc4)C3)c(-c3ccccc3)c2c1` (stereo not drawn), for which the “activity change, negative = cytotoxicity” value was 5.86% [at 31.5 µM].

In the case of `CC(C)=CCCC1(C)C=Cc2c(O)c3c(c(CC=C(C)C)c2O1)OC12C(=CCCC1C(C)(C)O[C@@]2(C/C=C(\C)C(=O)O)C(=O)O)C3=O` (stereo partly drawn), the “activity change, negative = cytotoxicity” value was 0.248%.

As to `CC(C)(O)c1ccccc1CC[C@@H](SCC1(CC(=O)O)CC1)c1cccc(/C=C/c2ccc3ccc(Cl)cc3n2)c1`, the “activity change, negative = cytotoxicity” value is 0%.

As to `C/C(=C\c1ccc(C(=O)O)cc1)c1ccc2c(c1)C(C)(C)CCC2(C)C`, the “activity change, negative = cytotoxicity” value was -10.7%.

With `O=S(=O)(O)c1ccc2cc(N=Nc3cc(S(=O)(=O)O)c4cccnc4c3O)ccc2c1`, the “activity change, negative = cytotoxicity” value is 5.46%.

For `O=C(N/N=C/c1ccc(O)c(O)c1)c1cc2ccccc2cc1O`, the “activity change, negative = cytotoxicity” value is -8.44%.

Take `O=C1NC(=O)/C(=C/c2cccc(C(F)(F)F)c2)S1`: the “activity change, negative = cytotoxicity” value was -7.2%.

On to `O=C(Nc1cc(C(F)(F)F)cc(C(F)(F)F)c1)c1cc(Cl)ccc1O`, for which the “activity change, negative = cytotoxicity” value was 0.248%.

As for `COc1ccc(NS(=O)(=O)c2ccc(NS(=O)(=O)c3ccc4c(c3)OCCO4)cc2)cc1`, the “activity change, negative = cytotoxicity” value was -23.1%.

Consider `CC1(C)CC[C@]2(C(=O)O)CC[C@]3(C)C(=CCC4[C@@]5(C)C[C@@H](O)[C@H](O)C(C)(C)C5CC[C@]43C)C2C1` (stereo partly drawn), for which the “activity change, negative = cytotoxicity” value was -2.36% [at 20.9 µM].

`O=C(Nc1ccc(Oc2ccc(Cl)cc2)c(Cl)c1)c1cc(I)cc(I)c1O`: the “activity change, negative = cytotoxicity” value was 1.12%.

Take `COc1ccccc1-c1cccc(-c2c(O)c3cc(C#N)c(Cl)cc3[nH]c2=O)c1`: the “activity change, negative = cytotoxicity” value is 2.73%.

For the compound `COc1cc(Nc2nc3ccccc3nc2NS(=O)(=O)c2cccc(NC(=O)c3ccc(C)c(OC)c3)c2)cc(OC)c1`, the “activity change, negative = cytotoxicity” value is -7.94%.

As to `COc1cc(C)c(C(=O)OC2C(C)OC(OC3CCC(C)C4C3C=C(C)C3/C(C)=C\CC/C(C)=C/C5(C)C=C(C(=O)O)C(C)CC56OC(=O)/C(=C(\O)C34C)C6=O)C(O)C2O)c(OC)c1` (stereo not drawn), the activity change, negative = cytotoxicity was 3.72% [at 10.4 µM].
